Most compounds without a hit are left out; they make up all but 2.2% or so of the library.
GLP-1R inv ag: qHTS of GLP-1 Receptor Inverse Agonists (Inhibition Mode) | Glucagon-like peptide 1 receptor (Homo sapiens), P43220 | HEK293 GLP-1R CRE-luciferase, luminescence, 24 h; GLP-1R form is constitutively active | Potency, µM (top dose mostly 38.3 µM), usual class: inhibitors | actives 1.6% (n = 410,000) | AID 624417, 2012; note: nearly all actives have a fitted effect of over 55% in size
Target sequence (P43220 whole entry, looked up): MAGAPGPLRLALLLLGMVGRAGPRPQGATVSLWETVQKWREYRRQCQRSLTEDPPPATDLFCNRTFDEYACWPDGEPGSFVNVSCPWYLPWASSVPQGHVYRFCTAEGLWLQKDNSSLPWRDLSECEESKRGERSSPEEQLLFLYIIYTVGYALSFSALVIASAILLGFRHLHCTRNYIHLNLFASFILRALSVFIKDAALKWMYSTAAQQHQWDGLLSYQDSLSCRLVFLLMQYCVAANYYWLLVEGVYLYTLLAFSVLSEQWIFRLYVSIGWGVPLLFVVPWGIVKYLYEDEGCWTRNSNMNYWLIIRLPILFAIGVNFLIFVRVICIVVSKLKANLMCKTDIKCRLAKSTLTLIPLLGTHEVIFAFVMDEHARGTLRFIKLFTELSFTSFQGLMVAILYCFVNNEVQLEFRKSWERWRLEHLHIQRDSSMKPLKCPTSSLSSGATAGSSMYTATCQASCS
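Cells are plated, allowed 12 hours at 37 deg C, then treated with compounds for 24 hr before luciferase detection reagent is added and luminescence is read after 12 min at room temperature. The HEK293 line carries constitutively active GLP-1R with a cAMP-responsive reporter.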
Mm-Cpn inhibitor: Inhibitors of TCP-1 ring complex (TRiC) of Methanococcus maripaludis (MmCpn): qHTS; purified Mm-Cpn ATPase, ADP Transcreener TR-FRET; Potency, µM (doses to about 76.9 µM), hits mostly inhibitors; actives 0.031% (n = 330,000); Chaperonin Mm-Cpn (Methanococcus maripaludis); note: nearly all actives have a fitted effect of over 80% in size
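25 nM Mm-CPN + cpd, 10 min 37°C; + 10 uM ATP, 30 min 37°C; buffer 30 mM Tris pH 7.4, 100 mM KCl, 5 mM MgCl2, 1 mM DTT; Transcreener ADP HTRF detection 30 min RT.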
GLP1R cytotox: qHTS of GLP-1 Receptor Inverse Agonists: Cytotox Screen; HEK293 cAMP-luciferase reporter cells, luminescence, 24 h; Potency, µM (titrated, usually from 38.3 µM), usual class: inhibitors; actives 0.13% (n = 410,000); AID 624418, 2012;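 note: loss of luciferase light is scored as toxicity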
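Luminescence readout: signal drop marks cytotoxicity. Plated cells grew 12 h at 37 °C, 5% CO2, received 23 nL compound for 24 h, then got luciferase reagent, read after 12 min at RT.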
uPA surface inh: qHTS for Inhibitors of Cell Surface uPA Generation. cell surface uPA generation assay, qHTS. Potency, µM (top dose mostly 38.3 µM), actives largely listed as inhibitors. actives 0.31% (n = 330,000). AID 540303, 2011; active = well fitted inhibition curve with a large enough effect; inconclusive = small, poorly fitted or top-dose-only effect; inactive = no such curve, though single readings can be large or run the other way; tested in mouse RAW 264.7 cells; note: nearly all actives have a fitted effect of over 55% in size
CCT modulator: High-Throughput Screening for Modulators of Cytosolic Chaperonin Activity | purified chaperonin ATPase assay, HTRF ADP detection, 30 min | activity change, % (concentration not given with the values), hits read low | actives 0.3% (n = 360,000) | AID 651819, 2012; in the data active = activity change below about -30%
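First, chaperonin was dispensed at 40 nM or 20 nM final depending on batch activity. Next, compounds were pinned at 76 uM and ATP added at 10 uM. After 30 min at 37 °C, ADP detection reagents ran 30 min at ambient temperature.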
GLP-1R agonist: qHTS of GLP-1 Receptor Agonists | HEK293 GLP-1R CRE-luciferase, luminescence, 4-6 h; cells express a hypersensitive GLP-1R form | Potency, µM (series often up to 45.6 µM), usual class: activators | AID 624172, 2012 | actives 0.007% (n = 380,000) | Glucagon-like peptide 1 receptor (Homo sapiens), P43220
A number is an active result; 0 = inactive; ? = inconclusive; - = no result given. Unless noted, calls come from the whole dose curve; as a rule, active = well fitted curve in the direction sought with a large enough effect; inconclusive = small, poorly fitted or top-dose-only effect, or another doubt; inactive = no such curve, though single readings can be large; an effect the other way counts as inactive or inconclusive.

SMILES	GLP-1R inv ag	Mm-Cpn inhibitor	GLP1R cytotox	uPA surface inh	CCT modulator	GLP-1R agonist
CCOC(=O)CCc1ccc(NC(=O)/C=C/c2ccc([N+](=O)[O-])o2)cc1	?	-	11µM	0	0	0
CCOC(=O)c1cc(-c2ccccc2)sc1NC(=O)C(C)C	0	0	0	0	0	0
O=C(NC1CCCCC1)c1n[nH]c2c1CCCCC2	2.5µM	0	0	3.2µM	0	0
Cc1ccc(N2CC(NC(=O)Cc3ccc(F)cc3)CC2=O)cc1C (centres undefined)	0	-	0	-	-	-
COCCCNC(=S)N/N=C/c1cccc(OC)c1O	1.12µM	0	?	0	0	0
C=CCN(C(=O)c1cccc(S(=O)(=O)N2CCN(C)CC2)c1)c1nc(-c2ccccc2)cs1	11µM	0	0	0	0	0
CC(=O)Nc1ccc(NC(=O)c2ccc(NS(=O)(=O)c3cc(C(C)(C)C)ccc3C)cc2)cc1	0	0	0	0	0	0
COc1ccc(S(=O)(=O)Nc2cc3c4c(oc3c3ccccc23)CC(C)(C)CC4=O)cc1	0	0	?	0	0	0
CCOc1cc(CNc2ccc(N(C)C)cc2)cc(Br)c1OCC(=O)NC(C)(C)C	0	25µM	?	0	0	0
COc1cccc(/C=C/C(=O)NNC(=O)c2ccco2)c1OC	0	0	0	2.8µM	0	0
CN=C(Nc1cc(Cl)ccc1Cl)SC1CC(=O)N(c2ccc(C(=O)OC)cc2)C1=O (centres undefined)	4µM	0	0	0	0	0
COc1cccc(OC)c1OCCCCCCN1CCN(C)CC1	0	0	0	0	0	0
Cc1ccc(C)c(NC(=O)c2cnn3ccccc23)c1	0	0	0	11µM	0	0
CCOC(=O)c1cc(-c2ccccc2)sc1NC(=O)C(C)N1C(=O)NC(C)(c2ccc(Cl)cc2)C1=O (centres undefined)	5.6µM	0	0	0	0	0
O=C1CC(c2ccc(Cl)cc2)Sc2nc(-c3ccc(F)cc3)nn21 (centres undefined)	0	-	0	-	-	-
COc1ccccc1/C=N\Nc1cn[nH]c(=O)c1Cl	0	0	0	0	0	0
O=C1[C@H]2[C@@H](c3ccc(F)cc3)N3C(=O)N(c4cccc(Br)c4)C(=O)[C@@]3(Cc3ccccc3)[C@H]2C(=O)N1C1CCCCC1	2.8µM	0	0	0	0	0
CCCCC(=O)NC(c1ccco1)c1c(O)ccc2ccccc12 (centres undefined)	8.91µM	0	0	0	0	0
CC1=CC(C)(C)N2C(=O)C3(N=C(N)NC(Nc4ccccc4)=N3)c3cc(C)cc1c32 (centres undefined)	3.55µM	0	?	0	0	0
O=C(c1cccc(NS(=O)(=O)c2ccccc2)c1)N1CCCC1	0	0	0	0	0	0
Cc1ccccc1NC(=O)N1CCc2cc(S(=O)(=O)N3CCC(C)CC3)ccc21	0	-	0	-	-	-
COc1ccc(/C=N/OCC(=O)NC(c2ccccc2)c2ccccc2)c(OC)c1	8.9µM	0	0	0	0	0
COc1cc(NC(=O)Nc2cccc([N+](=O)[O-])c2)cc(OC)c1	?	0	0	0	-52.9	0
CCOC(=O)N1CCC(NC(=O)CCS(=O)(=O)c2ccc3c(c2)CCN3C(=O)CC)CC1	0	0	0	0	0	0
COc1ccc(CC(=O)NCC(c2ccc(N(C)C)cc2)N2CCOCC2)cc1OC (centres undefined)	0	-	0	-	-	-
SMILES	GLP-1R inv ag	Mm-Cpn inhibitor	GLP1R cytotox	uPA surface inh	CCT modulator	GLP-1R agonist
COc1ccccc1-c1cc(SC)c(C#N)c(=O)o1	0	0	0	11µM	0	0
CC1CCCC(C)N1C(=O)CSc1nnc(-c2c[nH]c3ccccc23)o1 (centres undefined)	0	0	0	0	0	0
CCCCn1c(N)c(N(CC(C)C)C(=O)c2cccc(S(=O)(=O)N3CCCCC3)c2)c(=O)[nH]c1=O	0	0	0	0	0	0
Cc1cccc(OCCCCn2c(C3CC(=O)N(c4ccccc4Cl)C3)nc3ccccc32)c1 (centres undefined)	0	-	0	-	-	-
Cc1ccc(NC(=S)N/N=C2/CCCCc3ccccc32)cc1	3.5µM	0	0	0	0	0
CCc1cccc(NC(=O)Cn2c(=O)n(CCc3ccc(OC)c(OC)c3)c(=O)c3ccccc32)c1	0	-	0	-	-	0
Cn1ncc2c(N3CCN(c4ccccc4Cl)CC3)ncnc21	0	-	0	-	-	-
CCN(CC)CC(=O)Nc1ccc2c(c1)N(C(=O)CN(CC)CC)c1ccccc1CC2	0	0	3.98µM	0	0	0
CN(Cc1ccccc1)C(=O)CSc1nc(-c2ccc(F)cc2)cc(C(F)(F)F)n1	?	-	0	-	-	0
CCc1ccccc1-n1nnc(-c2nsc(NC(=O)c3ccc(C)c(C)c3)n2)c1C	1.12µM	-	0	-	-	-
CCOc1ccccc1CNC(=O)c1cnc2sc(N3CCOCC3)nn2c1=O	0	-	0	-	-	-
CC1CCN(C(=O)Cn2cc(SCC(=O)NCc3ccccc3Cl)c3ccccc32)CC1	10µM	-	0	-	-	-
Cc1[nH]c2ccccc2c1/C=N/Nc1ccc([N+](=O)[O-])cc1	2.8µM	0	?	0	0	0
COC(=O)C1=CN(c2ccc(F)cc2)C=C(C(=O)OC)C1c1cccc([N+](=O)[O-])c1	5.6µM	0	0	0	0	0
OC(COc1ccccc1)CN1CCN(Cc2ccc3c(c2)OCO3)CC1 (centres undefined)	0	0	0	0	0	0
CCOc1ccc(C(C(=O)NCC2CCCO2)N(CCc2cccc(C)c2)C(=O)c2snc(C(N)=O)c2N)cc1 (centres undefined)	7.9µM	0	?	0	0	0
COc1cc(CNC(C)(C)CO)cc(Br)c1OCc1ccc(Cl)cc1Cl	?	0	0	0	0	0
CN(C)c1cccc(C(=O)OCCCC(=O)c2ccc(F)cc2)c1	?	0	0	0	-38	0
O=S(=O)(c1ccc(C(F)(F)F)cc1)N1CCCN(c2ccc(C(F)(F)F)cn2)CC1	?	0	0	0	-34	0
COc1ccc(CNc2oc(COc3cccc(C)c3)nc2C#N)cc1	?	-	0	-	-	-
Cc1ccc(S(=O)(=O)N2CCN(C)CC2)cc1[N+](=O)[O-]	0	0	0	-	0	0
COc1ccc(-n2c(=O)c3c4c(sc3n(CC(=O)N3CCCCC3C)c2=O)CCC4)c(OC)c1 (centres undefined)	0	-	0	-	-	-
CCN(c1ccccc1)S(=O)(=O)c1ccc(Cl)c(NC(=O)CN(C)Cc2cccc(F)c2)c1	5µM	-	0	0	0	0
CCOc1ccc(N(Cc2cc3cc(C)ccc3[nH]c2=O)C(=O)c2cccc(Cl)c2)cc1	0	-	0	-	-	-
CCC(C(=O)Nc1ccccc1-c1ccccc1)c1ccccc1 (centres undefined)	7.94µM	0	0	0	0	0
